Compound activity deposited in PubChem BioAssay by Broad Institute.
The entries come from a sample that favours hits as a whole.
Tgondii IFNg – inhibitors of Toxoplasma gondii growth with IFN-gamma. Toxoplasma gondii growth in IFN-gamma-treated host cells; hits give low values. activity change, negative = inhibition, % (concentration not given with the values). 3.8% of 69,000 active. AID 1259416; in the data active = activity change below about -70%, passing the limit was not always enough;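 also: host cells are HeLa cells infected with Toxoplasma gondii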
Each line names hits and unclear results; the compound was inactive in the other large screens.

CSc1cccc(NC(=O)CN2C(=O)CCc3cc(S(=O)(=O)N4CCCC4)ccc32)c1	none
CCCCC1C(=O)N(C)CCN1C(=O)c1cc(NC(C)=O)ccc1Cl (configuration not stated)	none
CCc1cccc(NC(=O)Cn2ncc3c(N4CCN(c5ccccc5)CC4)ncnc32)c1	Tgondii IFNg -82
Cc1sc2ncnc(Oc3ccc(OCc4ccccc4)cc3)c2c1C	Tgondii IFNg -101
CCCCCNC(=O)CCC1Nc2c3ccccc3nc(=S)n2C1=O (configuration not stated)	none
O=C1O[C@@H]2CN(c3cnc4ccccc4n3)C[C@@H]2N1CCCN1CCOCC1	none
CCOCCCNC(=O)c1ccc(-c2nc(CN3CCN(c4ccccc4)CC3)c(C)o2)cc1	none
COc1ncc(C(=O)Nc2ccc(N3CCCC3)c(F)c2)cn1	none
Cc1ccccc1-c1nc(Cn2ccn3nc(-c4cccs4)cc3c2=O)c(C)o1	none
O=C(c1c(F)cccc1F)N1CCOC(c2ccc(Cl)cc2)C1 (configuration not stated)	Tgondii IFNg -79
Cc1cccc(-c2nc(C)c(CCNS(=O)(=O)c3cccs3)s2)c1	none
CO[C@H]1CO[C@@]2(CCCN(C(=O)C3CC=CC3)C2)C1	none
OCCNc1ncnc2ccc(-c3cccc4[nH]ccc34)cc12	none
COc1ccc(C)cc1Nc1nc(-c2nnc(-c3ccc(Cl)cc3)o2)nc2ccccc12	none
Cc1ccc(C)c(-c2coc(-c3ccc(NC(=O)NCCc4ccccc4)cc3)n2)c1	none
CC(C)(C)c1cnc(CSc2cnc(NC(=O)C3CCNCC3)s2)o1	Tgondii IFNg -72
CCS(=O)(=O)N1CCC[C@@H]1Cn1c(C(F)(F)F)cc(=O)c2cc(C)ccc21	none
CN(Cc1ccc(-n2cccn2)cc1)Cc1cnn(C)c1	none
C[C@@H]1CN([C@H](C)CO)S(=O)(=O)c2ccc(C#CCC3CCCC3)cc2O[C@@H]1CN(C)C(=O)c1cnccn1	none
COC(=O)Nc1nc2ccc(C(=O)c3ccccc3)cc2[nH]1	Tgondii IFNg -79
Oc1c(Cl)cc(Cl)c2cccnc12	Tgondii IFNg -83
COCCN1C(=O)CCc2cc(NS(=O)(=O)c3cccc4nsnc34)ccc21	none
CCOC(=O)c1nn(CCc2ccccc2)c2c1CN(C(=O)C1=C(C)OCCO1)CC2	none
Cc1ccc(-c2nc(CN3CCN(C(=O)Nc4ccc(C)c(C)c4)CC3)c(C)o2)cc1	none
CN1CCn2nc(C(=O)NC3c4ccccc4-c4ccccc43)cc2C1	none
O=C(Nc1ccc2c(c1)OCCO2)c1csc(-c2cccc3c2CCO3)n1	none
COc1cc(CN2CCOCC2c2csc(C)n2)cc(OC)c1 (configuration not stated)	none
NC(=NCCCCCCN=C(N)/N=C(\N)Nc1ccc(Cl)cc1)/N=C(\N)Nc1ccc(Cl)cc1	Tgondii IFNg -82
COc1cc(OC)cc(C(=O)N2CCC3(CC2)Nc2cccnc2NC3=NC(C)(C)C)c1	none
OCCCNCc1[nH]c2ccccc2c1Cl	none
COc1ccc(C)cc1NC(=O)NCC(c1cccnc1)c1cn(C)c2ccccc12 (configuration not stated)	none
COc1cccc(C)c1C(=O)N1CCOC(c2ccc(Cl)c(Cl)c2)C1 (configuration not stated)	Tgondii IFNg -77
COc1cc([C@@H]2c3cc4c(cc3C(OC3O[C@@H]5COC(C)O[C@H]5[C@H](O)[C@H]3O)C3COC(=O)[C@@H]32)OCO4)cc(OC)c1O (some centres not stated)	none
Cc1cc(-c2ccccc2)nc(C2CCCN2S(C)(=O)=O)n1 (configuration not stated)	none
CN(Cc1nccn1Cc1ccccc1)C(=O)CC1COCCN1 (configuration not stated)	none
CC(C)OCc1ncn2c1CN(C(=O)NCc1cccc(F)c1)CCC2	none
Cc1oc(-c2ccc(C(=O)N3CCc4ccccc4C3)cc2)nc1CN1CCc2ccccc21	none
Cc1oc(-c2ccc(NC(=O)c3ccsc3)cc2)nc1Cn1cccn1	none
O=C(Nc1ccc(-c2nc(-c3ccccc3)co2)cc1)c1ccccc1	none
NC(=O)COc1cccc(CN2CCOC3(CNCCOC3)C2)c1 (configuration not stated)	none
CC(C)CN1CC[C@H]2[C@@H]1CCN2S(=O)(=O)c1cccs1	none
CC(C)(C)c1cc(NC(=O)CN2CCC(N3CCCC3=O)CC2)no1	none
O=C(CNC(=O)OCc1ccccc1)NC1CCCCCC1	none
COc1ccc(-n2nc3ccc(NC(=S)NC(=O)c4cccs4)cc3n2)cc1	none
CCCCCC#CC(=O)Nc1nc2cc(C)c(C)cc2[nH]1	none
COc1cc(NC(=O)N2CCC3(CC2)Nc2cc(C)ccc2-n2cccc23)cc(OC)c1OC	none
Cc1cc(S(=O)(=O)NC2CCCCNC2=O)c(C(F)(F)F)o1 (configuration not stated)	none
Cc1cccc2cc(CO)c(N3CCC(CO)(Cc4ccccc4)CC3)nc12	Tgondii IFNg -77
COc1cc(Nc2nc(-c3nnc(-c4cccc(C)c4)o3)nc3ccccc23)cc(OC)c1	Tgondii IFNg -130
O=C(CCc1ccccc1)N1CCC2(CC1)Nc1ccc(Cl)cc1-n1cccc12	Tgondii IFNg -121
CC(=O)N1CC2(CCN(C(=O)CC3CCCC3)CC2)CC1C(=O)O (configuration not stated)	none
CCOc1ccc(-c2nc3c(s2)CN(S(=O)(=O)c2ccccc2Cl)CC3)cc1	Tgondii IFNg -89
Cc1ccc2c(C)c(C(=O)N(C)Cc3nnc(-c4ccccc4)o3)oc2c1	none
